From PubChem BioAssay (NCI)
About 83,000 compounds went through this panel and 20% of them were active in at least one assay; those are over-represented in the sample as a whole.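 How to read the values: 0–100, growth inhibition (40 = 60% inhibited); 0, no net growth; -100 to 0, cell death (-40 = 40% of starting cells died; -100 = all dead).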 The source made the active and inactive calls. The calls were made as follows: active = growth percent below 10; inactive = the rest.

test system: HL-60(TB) leukemia; assay: NCI-60 one-dose screen, 48 h (100 = growth as untreated, 0 = no growth, -100 = all killed); details: 10 µM unless noted

Row | SMILES | growth
1 | COc1ccc(C2CC(c3cccc(Nc4ccncc4)c3)=NN2c2cc(Cl)cc(Cl)c2)cc1 (centres undefined) | 4.35% (active)
2 | CCCn1nc(C(=O)N2CCCCC2)c2c1CCC(N1CCC(c3ccncc3)CC1)C2 (centres undefined) | 96.6% (inactive)
3 | COc1ccc2cc(-c3nc4ccccc4s3)c(Cl)nc2c1OC | 91.4% (inactive)
4 | COc1ccc(-c2nnc(COc3ccc(Cl)cc3Cl)o2)cc1OC | 89.3% (inactive)
5 | CC/C=C1/C(=O)C=C[C@@H]1C/C=C\CCCC(=O)O | 52.1% (inactive)
6 | CC/C=C\C[C@H](F)C/C=C1/C(=O)C=C[C@@H]1C/C=C\CCCC(=O)OC | -33.1% (active)
7 | Cc1c2cnccc2c(C)c2c1c1cc(O)ccc1n2C(C)C | 0.765% (active)
8 | O=C1/C(=C/c2ccccc2)CN(CCC(=O)N2C/C(=C\c3ccccc3)C(=O)/C(=C/c3ccccc3)C2)C/C1=C\c1ccccc1 | 48% (inactive)
9 | CC1CCN(CCCCCOc2ccc3oc4ccc(Cl)cc4c(=O)c3c2)CC1 | 39.6% (inactive)
10 | CN1C(=O)N(C)C2C1NN=c1s/c(=C\c3ccccc3)c(=O)n12 (centres undefined) | 16.9% (inactive)
11 | CC1(C)CC[C@]2(C(=O)O)CC[C@]3(C)C(=CC[C@@H]4[C@@]5(C)Cc6c([nH]c7ccccc67)C(C)(C)[C@@H]5CC[C@]43C)[C@@H]2C1 | 16.2% (inactive)
12 | CCN1CCN(c2cc(-c3cn[nH]c3-c3cc(C)cc(OC)c3)nc(-c3cccnc3)n2)CC1 | 64.9% (inactive)
13 | N=C(N)c1ccc(OCCCCCCCCCCOc2ccc(C(=N)N)cc2)cc1 | -70.1% (active)
14 | Cc1ccc2nc(NC(=O)CSc3nc(Cl)c(C#N)c(-c4ccccc4)n3)sc2c1 | 94.9% (inactive)
15 | COc1ccc(/C(C)=C(/c2ccc(OCCCN(C)C)cc2)c2ccc(OC(=O)c3ccccc3)cc2)cc1 | 62.8% (inactive)
16 | C=C(CN1CC=CCC1)[C@@H]1CC[C@]2(COC(C)=O)CC[C@]3(C)[C@H](CC[C@@H]4[C@@]5(C)CC[C@H](O)C(C)(C)[C@@H]5CC[C@]43C)[C@@H]12 | 102% (inactive)
17 | NS(=O)(=O)c1ccc(-c2cc(-c3nnc(SCC(=O)Nc4ccc(C(=O)/C=C/c5ccc(Cl)cc5)cc4)n3-c3ccccc3)c3ccccc3n2)cc1 | 92.2% (inactive)

Row | SMILES | growth
18 | CN1CCN(c2ccc(-c3cnc4c(-c5csc6ccccc56)cnn4c3)cc2)CC1 | 9.53% (active)
19 | COC(=O)c1ccc2oc(NC(=O)c3ccc(Nc4ccc([N+](=O)[O-])cc4C)c([N+](=O)[O-])c3)nc2c1 | 99.7% (inactive)
20 | O=C1CCC23OC(C(O)c4ccccc4N12)C1C(Br)=NOC13 (centres undefined) | 96% (inactive)
21 | Cc1cc(N2CCCCC2)nc(N(CCNc2ccnc3cc(Cl)ccc23)Cc2ccccn2)n1 | 41.6% (inactive)
22 | COc1cc(N=Nc2ccc(O)c3ncccc23)c2ncccc2c1 | -14.1% (active)
23 | COc1cccc(-c2nn(-c3ccccc3)cc2-c2ccnc(NCCNS(=O)(=O)c3ccc(Cl)cc3)c2)c1 | 7.06% (active)
24 | COc1ccc(-c2cc(-c3ccc(OC)cc3)nc(NCCCNc3ccnc4cc(Cl)ccc34)n2)cc1 | -37.7% (active)
25 | CCCCCN1C=C/C(=C\C(=O)N(C)c2cccc3ccccc23)c2ccccc21 | 97.1% (inactive)
26 | COC1=CC(c2ccc[nH]2)=N/C1=C\c1[nH]c(C)c(C(=O)CCCCC(=O)Nc2ccccc2)c1C | 74.9% (inactive)
27 | CCOC(=O)c1c(C(F)(F)F)n([O-])c2ccc(Cl)cc2[n+]1=O | -65.2% (active)
28 | CCC(=O)c1cc([N+](=O)[O-])c(Br)s1 | 34% (inactive)
29 | C=C(C)[C@@H]1CC[C@]2(COC(=O)c3ccccc3C(=O)O)CC[C@]3(C)[C@H](CC[C@@H]4[C@@]5(C)CCCNC(C)(C)[C@@H]5CC[C@]43C)[C@@H]12 | 6.45% (active)
30 | C#Cc1ccc(-n2c(/C=C/c3ccc4ccccc4c3)nc3ncccc3c2=O)cc1 | -2.99% (active)
31 | CN[C@@H](CCCNC(N)=NC/C=C(/C)CCC=C(C)C)C(=O)N(C)[C@@H](CCCNC(N)=NCC=C(C)C)C(=O)N[C@H](C)[C@H](OS(=O)(=O)O)c1ccc(OS(=O)(=O)O)c(COS(=O)(=O)O)c1 | 83.5% (inactive)
32 | COc1ccc2c(c1)C(=O)/C(=C/c1ncc([N+](=O)[O-])n1C)O2 | -7.47% (active)
33 | O=C(c1ccccc1)C(Nc1ccccc1)c1ccccc1 (centres undefined) | 84% (inactive)
34 | CC(=O)[C@H]1CC[C@H]2[C@@H]3CC[C@H]4CC=CC[C@]4(C)[C@H]3CC[C@]12C | 69% (inactive)
